# In PubChem BioAssay AID2284118 (EPA ToxCast):
# Active and inactive are the calls of the source. Rule for the calls: active = hit-call score of the fitted dose curve at least 0.9, where 1 is the maximum; inactive = score below 0.9.
# Biological target: human AMPKalpha1 CAMK Kinase, PRKAA1 (gene 5562) (UniProt Q13131)
# Assay: ERF_KP_ENZ_hPRKAA1: Eurofins (ERF) Enzymatic Radiometric [10 uM ATP] KinaseProfiler LeadHunter Assay for human AMPKalpha1 CAMK Kinase
# Procedure: ERF_KP_ENZ_hPRKAA1 is a biochemical, single-readout assay that uses extracted gene-proteins in a cell-free assay. Measurements were taken 0.66 hour after chemical dosing in a 96-well plate. See AMPKalpha1 Human CAMK Kinase Enzymatic Radiometric Assay [10 uM ATP], KinaseProfiler.ERF_KP_ENZ_hPRKAA1 is an assay component calculated from the ERF_KP_ENZ_hPRKAA1 assay. It is designed to measure enzyme activity using a type of enzyme reporter as detected by scintillation counting with radiometry technology.Data from the assay component ERF_KP_ENZ_hPRKAA1 was analyzed at the assay endpoint, ERF_KP_ENZ_hPRKAA1, in the positive analysis fitting direction relative to DMSO as the negative control and baseline of activity. Using a type of enzyme reporter, loss-of-signal activity can be used to understand changes in enzymatic activity as they relate to gene PRKAA1. To generalize the intended target to other relatable targets, this assay endpoint is annotated to the kinase intended target family, where the subfamily is serine/threonine kinase.
# AMPK (a1, b1, g1) (h) is incubated with 8 mM MOPS pH 7.0, 0.2 mM EDTA, 200 uM AMP, 100 uM […], 10 mM MgAcetate and [gamma-33P]-ATP (specific activity and concentration as required). The reaction is initiated by the addition of the Mg/ATP mix. […]
# Chain of human AMPKalpha1 CAMK Kinase, PRKAA1 (gene 5562) (Q13131 whole entry, looked up): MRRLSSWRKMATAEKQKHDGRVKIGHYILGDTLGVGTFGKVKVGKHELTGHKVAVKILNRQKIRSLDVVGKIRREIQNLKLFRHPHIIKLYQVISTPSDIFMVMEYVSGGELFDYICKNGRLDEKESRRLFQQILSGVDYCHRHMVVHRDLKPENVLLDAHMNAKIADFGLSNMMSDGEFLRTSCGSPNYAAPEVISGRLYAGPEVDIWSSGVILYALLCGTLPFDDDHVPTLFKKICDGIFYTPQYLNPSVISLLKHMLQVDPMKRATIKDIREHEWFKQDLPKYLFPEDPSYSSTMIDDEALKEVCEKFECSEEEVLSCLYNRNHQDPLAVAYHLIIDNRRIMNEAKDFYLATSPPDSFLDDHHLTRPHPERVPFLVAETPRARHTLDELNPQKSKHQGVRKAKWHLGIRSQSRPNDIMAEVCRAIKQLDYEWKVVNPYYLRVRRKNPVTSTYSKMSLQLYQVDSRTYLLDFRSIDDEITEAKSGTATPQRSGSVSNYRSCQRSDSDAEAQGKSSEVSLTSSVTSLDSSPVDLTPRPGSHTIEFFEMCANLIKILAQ
row,SMILES,AC50
1,O=C(/C=C/c1ccc(O)cc1)CC(=O)/C=C/c1ccc(O)cc1,298 pM (active)
